Source: PubChem (National Center for Advancing Translational Sciences (NCATS))
Sm TGR block – qHTS Assay for the Inhibitors of Schistosoma Mansoni Peroxiredoxins | actives 3% (n = 360,000) | AID 485364, 2010 | Potency, µM (series often up to 114 µM), for inactives: at the top dose activity change, negative = inhibition, most hits filed as inhibitors | purified TGR, DTNB reduction, TNB absorbance 405 nm | Schistosoma mansoni thioredoxin glutathione reductase (TGR), Q962Y6; further: potency means the concentration at half of the fitted maximal effect; on the % scale 0 is the no-effect control and ±100 the full control effect; nearly all actives have a fitted effect of over 60% in size
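Kinetic colorimetric format: TGR-catalysed, NADPH-driven DTNB reduction monitored via TNB absorbance. Enzyme dispensed at 20 nM; compound exposure 15 min at room temperature before reaction start.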
Shiga toxin inh – A qHTS for Small Molecule Inhibitors of Shiga Toxin; Vero cells, Shiga toxin protein synthesis inhibition reporter; inhibition, % at 38.7 µM; actives 9.2% (n = 290,000); in the data active means inhibition mostly above about 28%, no sharp cut-off; inactive means mostly below about 43%; further: 0% is about no effect
CHX counter – Cycloheximide Counterscreen for Small Molecule Inhibitors of Shiga Toxin | cell reporter, cycloheximide protein synthesis inhibition counterscreen | max response, % | actives 12% (n = 300,000); in the data active means max response mostly above about 13%, no sharp cut-off; inactive means mostly below about 14%; further: read at 38.3 µM for the half of the compounds with a filed dose; 0% is about no effect
NS1 inh – qHTS Assay for Inhibitors of Influenza NS1 Protein Function; actives 0.4% (n = 270,000); Potency, µM (doses to about 46.1 µM), inactives show at the highest dose activity, positive = more growth; calls by dose curve; further: potency means the concentration at half of the fitted maximal effect; actives are rising curves; nearly all actives have a fitted effect of over 50% in size
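S. cerevisiae expressing influenza A NS1, grown in glucose, washed, then diluted 1:100 into pH 6.0 -URA galactose medium with 23 nl compound. Growth recovery read as OD600; NS1-free strain serves as control.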
Pf growth 48h – Primary qHTS for delayed death inhibitors of the malarial parasite plastid, 48 hour incubation | P. falciparum luciferase growth in erythrocytes, 48 h | Potency, µM (doses to about 28.7 µM), for the others: top-dose activity change, negative = inhibition, most hits filed as inhibitors | actives 5.9% (n = 310,000) | AID 504832, 2011; further: potency means the concentration at half of the fitted maximal effect; on the % scale 0 is the no-effect control and ±100 the full control effect
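Here the parasites carry a stable luciferase gene and grow inside erythrocytes in Albumax-based RPMI medium with compound for one erythrocytic cycle. Activity is scored as loss of luminescent signal.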
Pf growth 96h – Primary qHTS for delayed death inhibitors of the malarial parasite plastid, 96 hour incubation. P. falciparum luciferase reporter growth, 96 h. Potency, µM (highest dose often 28.7 µM), inactives show at the highest dose activity change, negative = inhibition, most hits filed as inhibitors. actives 6.9% (n = 320,000); further: potency means the concentration at half of the fitted maximal effect; on the % scale 0 is the no-effect control and ±100 the full control effect
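Two parasite generations (96 h, 37 C, 5% CO2) of compound exposure in infected erythrocytes (0.05% parasitemia, 2% hematocrit). Luciferase-reporter P. falciparum; decreased luminescence indicates inhibited growth, aimed at apicoplast-acting delayed death.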
* = called active by the depositor; [ ] = remark or other dose. Only some compounds are listed: those with a hit (about 21% of all), similar ones and a draw of the others. Unless noted, the call rests on the fitted dose curve; in most records, active means well fitted curve in the direction sought with a large enough effect; inconclusive means small, poorly fitted or top-dose-only effect, or another doubt; inactive means no such curve, though single readings can be large; an effect the other way counts as inactive or inconclusive.

What do the screens show for `Cc1cc(N(C(=O)c2ccco2)C(C(=O)NC2CCCCC2)c2ccccc2)ccc1-n1cnnn1` (stereo not drawn)?
Sm TGR block: -6%; Shiga toxin inh: 60; CHX counter: 5; NS1 inh: -15%; Pf growth 48h: 9.3µM*

How did CCCNC(=O)c1ccc(N2CCC3(CC2)CC(c2cccc(Br)c2)=NO3)c(NC(=O)c2ccc(Br)cc2)c1 do in these assays?
Sm TGR block: 0%; Pf growth 48h: inconclusive; Pf growth 96h: inconclusive

What do the screens show for `CCCCCC(=O)Nc1nc(C)c(-c2csc(Nc3cc(Cl)ccc3C)n2)s1`?
Sm TGR block: -25%; Shiga toxin inh: -7; CHX counter: -3; NS1 inh: 28%; Pf growth 48h: inconclusive; Pf growth 96h: inconclusive

How did COc1cccc(NC(=O)CSc2nc3c(c(=O)n2C)SC(C)C3)c1 (stereo not drawn) do in these assays?
Sm TGR block: -12%; Shiga toxin inh: -10; CHX counter: -1; NS1 inh: -45%; Pf growth 48h: 12µM*; Pf growth 96h: 9.3µM*

Results for Cc1ccc(-c2c(C)sc(=NC(=O)c3ccco3)n2C)cc1 ?
Sm TGR block: 2%; Shiga toxin inh: 97*; CHX counter: 67*; NS1 inh: -64%; Pf growth 48h: 60%; Pf growth 96h: 132%

Results for Nc1cc(=O)[nH]n1C1CCCC1 ?
Sm TGR block: 0%; Shiga toxin inh: -11; CHX counter: -4; Pf growth 48h: 18%; Pf growth 96h: -2%

What do the screens show for `COc1ccc(C(=O)CCC(=O)Nc2cccc(C(C)=O)c2)cc1`?
Sm TGR block: 9%

How did O=C(NNC(=S)NC1CC2C=CC1C2)c1cccnc1 (stereo not drawn) do in these assays?
Sm TGR block: 0%; Shiga toxin inh: 2; CHX counter: -3; NS1 inh: -3%; Pf growth 48h: 0%; Pf growth 96h: 2%

How did O=C(O)c1ccccc1N/N=C/c1c(Sc2nnnn2-c2ccccc2)nc2ccccn2c1=O do in these assays?
Sm TGR block: 40µM*; Shiga toxin inh: -5; CHX counter: 3; NS1 inh: 6%; Pf growth 48h: inconclusive; Pf growth 96h: 0.59µM*

How did Cc1ccc(CNC(=O)Cn2ccc3ccccc3c2=O)o1 do in these assays?
Sm TGR block: 32µM*; Shiga toxin inh: -14; CHX counter: 1; NS1 inh: 1%; Pf growth 48h: 17%; Pf growth 96h: 63%

Results for COC(=O)c1ccc(N2C(=O)CC(Sc3n[nH]c(C)n3)C2=O)cc1 (stereo not drawn) ?
Sm TGR block: 1.4µM*; Shiga toxin inh: 14; CHX counter: -2; NS1 inh: -75%; Pf growth 48h: 0%; Pf growth 96h: -15%

How did CCOC(=O)CCC(NC(=O)c1ccc(NCN2C(=O)c3ccccc3C2=O)cc1)C(=O)OCC (stereo not drawn) do in these assays?
Sm TGR block: 0%[11.4 µM]; Shiga toxin inh: -24; CHX counter: -6; NS1 inh: 0%; Pf growth 96h: 4.1µM*

How did O=C(Nc1ccc(F)cc1Cl)C1CCN(C(=O)Nc2ccccc2)CC1 do in these assays?
Sm TGR block: -10%; Shiga toxin inh: 24; CHX counter: 7; NS1 inh: 6%; Pf growth 48h: 6%; Pf growth 96h: 13%

What do the screens show for `COc1ccc(C(=O)Cn2c(C(=O)/C=C/c3ccccc3)nc3ccccc32)cc1`?
Sm TGR block: 4%; Shiga toxin inh: -10; CHX counter: 6; NS1 inh: inconclusive; Pf growth 48h: 10µM*

How did O=C(Nc1cccc(Cl)c1)Nc1ccc2c(c1)OCO2 do in these assays?
Sm TGR block: 2%; Shiga toxin inh: 73*; CHX counter: 48*; NS1 inh: -21%; Pf growth 48h: -2%

What do the screens show for `CCCCC(=O)Nc1cccc(-c2nc3ccccc3s2)c1`?
Sm TGR block: 11%

What do the screens show for `CCOC(=O)c1cnc(NCc2ccccc2OC)c2ccccc12`?
Sm TGR block: 0%

What do the screens show for `COc1ccccc1CNC(=O)C1CCN(S(=O)(=O)c2ccc(N3CCCC3=O)cc2)CC1`?
Sm TGR block: -9%; Shiga toxin inh: -5; CHX counter: 9; NS1 inh: -7%; Pf growth 48h: 12µM*; Pf growth 96h: 15µM*

What do the screens show for `COc1cc(OC)c2c(c1)C(=O)c1cc(OC)cc(OC)c1C2=O`?
Sm TGR block: 9%; Shiga toxin inh: -8; CHX counter: -6; NS1 inh: 2%; Pf growth 48h: 12%; Pf growth 96h: inconclusive

Results for CC(/C=N/NC(=O)c1cccnc1)=C\c1ccco1 ?
Sm TGR block: 50µM*; Shiga toxin inh: 35; CHX counter: 14*; NS1 inh: 3%; Pf growth 48h: 24%

What do the screens show for `CC(=O)Nc1ccc(NC(=O)C(C)OC(=O)CN2C(=O)C3CCCCC3C2=O)cc1` (stereo not drawn)?
Sm TGR block: 2%; Pf growth 48h: 5%; Pf growth 96h: 25%

What do the screens show for `Cn1c(NCc2ccccc2O)nc2ccccc21`?
Sm TGR block: 0%; Shiga toxin inh: 37; CHX counter: 38*; NS1 inh: -6%; Pf growth 48h: -2%

Results for Cc1[nH]c2ccccc2c1C(=O)COc1ccccc1 ?
Sm TGR block: 6%; Shiga toxin inh: 49; CHX counter: 15*; NS1 inh: -7%; Pf growth 48h: -5%; Pf growth 96h: 260%

What do the screens show for `CCOc1ccc(/C=C2/Sc3ccc(C(=O)N4CCN(C(=O)c5ccco5)CC4)cc3N(C)C2=O)cc1OC`?
Sm TGR block: 0%; Shiga toxin inh: -6; CHX counter: 0; Pf growth 48h: -16%; Pf growth 96h: inconclusive

How did CCCNC(=O)COc1coc(CN2CCN(c3cccc(Cl)c3)CC2)cc1=O do in these assays?
Sm TGR block: 0%; Shiga toxin inh: -5; CHX counter: -4; NS1 inh: -10%; Pf growth 48h: -16%; Pf growth 96h: 10µM*

How did O=C(CSCc1ccccc1)Nc1cccc(F)c1 do in these assays?
Sm TGR block: 6%; Shiga toxin inh: 77*; CHX counter: 38*; NS1 inh: -3%; Pf growth 48h: 76%; Pf growth 96h: inconclusive

What do the screens show for `Cc1cccc(Nc2ncnc3nc[nH]c23)c1C`?
Sm TGR block: 1%; Shiga toxin inh: 30; CHX counter: 6; NS1 inh: -2%; Pf growth 48h: 15%; Pf growth 96h: 3%

What do the screens show for `Cc1ccccc1OCCn1ccnc1`?
Sm TGR block: 2%; Shiga toxin inh: -4; CHX counter: 38*; NS1 inh: -7%; Pf growth 48h: 8%; Pf growth 96h: inconclusive

Results for CCOC(=O)CN(C(=O)COc1nc(-c2ccccc2)cc(C)c1C#N)c1ccccc1 ?
Sm TGR block: 6%; Shiga toxin inh: 7; CHX counter: -1; NS1 inh: -2%; Pf growth 48h: inconclusive; Pf growth 96h: inconclusive
